Sampled rows, rich in hits. Any-hit rate of the full collection: about 3.6%.
MmCpn inh – M. maripaludis TRiC chaperonin inhibition. purified Mm-Cpn ATPase, ADP Transcreener TR-FRET. Potency, µM (highest dose often 76.9 µM), without a hit: at the top dose activity, negative = inhibition, usual class: inhibitors. hit rate 0.031% among 330,000; also: % is scaled to controls: 0 for no effect and ±100 for the full control effect; nearly all actives have a fitted effect of over 80% in size
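Inhibition of chaperonin ATP hydrolysis is measured as reduced ADP production, detected by competitive TR-FRET in which signal falls with ADP. Final enzyme 25 nM and ATP 10 uM, reacted 30 min at 37°C.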
TDP43 rescue – TDP-43 toxicity inhibition in yeast | Potency, µM (titrated, usually from 46.1 µM), without a hit: at the top dose growth rescue (activation), hits mostly activators | hit rate 1.8% among 410,000 | TDP-43 expressing yeast growth rescue, BacTiter-Glo, 24 h; also: % of control where 0% means no effect; nearly all actives have a fitted effect of over 50% in size
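Yeast cells expressing TDP-43 under galactose induction are exposed to compounds for 24 hr at 30 deg C. BacTiter-Glo luminescence measures growth, so protective compounds score as activators.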
Abeta yeast res – A-beta toxicity reversal in yeast. hit rate 0.063% among 410,000. Potency, µM (series often up to 46.1 µM), usual class: activators. yeast expressing A-beta42, growth rescue, OD600, 48 h; response scale: 0% DMSO, 100% iron-clioquinol control; also: nearly all actives have a fitted effect of over 55% in size
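Yeast A-beta toxicity model in growth medium with pinned compounds, 48 h at 30 C; growth read as absorbance at 600 nm. Normalized to FeCl3/clioquinol equimolar mix (positive) and DMSO (negative).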
aSyn rescue – alpha-synuclein toxicity inhibition in yeast; Potency, µM (titrated, usually from 46.1 µM), inactives show at the top dose growth rescue (activation), actives largely listed as activators; Yeast expressing alpha-synuclein, growth rescue, BacTiter-Glo, 24 h; hit rate 0.14% among 370,000; also: % of control where 0% means no effect; nearly all actives have a fitted effect of over 65% in size
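Screening used galactose-induced yeast with toxic alpha-synuclein levels, exposed to compound for 24 hr at 30 deg C. Cell growth, read with BacTiter-Glo luminescence, gave the measured signal.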
FUS suppressor – suppressors of FUS proteinopathy in yeast; S. cerevisiae FUS-expressing, growth rescue, OD600, 24 h; Potency, µM (titrated, usually from 76.6 µM), hits mostly activators; hit rate 0.24% among 390,000; AID 1347120;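 also: plate controls were DMSO vehicle for no effect and reference control for full effect; nearly all actives have a fitted effect of over 55% in size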
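Quantitative HTS measuring growth restoration of FUS-toxic yeast. Galactose-induced cells (OD 0.005) were exposed 24hr at 30C to compounds at several concentrations, then absorbance at 600 nm was recorded.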
ClpP mod – qHTS Assay for Activators of ClpP. purified B. subtilis ClpP, FRET peptide cleavage, 20 min. ATP-dependent Clp protease proteolytic subunit (Bacillus subtilis (strain 168)), P80244. Potency, µM (series often up to 57.5 µM), inactives show at the top dose activity change, negative = active. AID 651965, 2013. hit rate 1.9% among 340,000; active = well fitted falling curve with a large enough effect; inconclusive = small, poorly fitted or top-dose-only effect; inactive = no such curve, though single readings can be large or run the other way; also: the source files actives as falling curves though it sought activators and does not explain the sign; nearly all actives have a fitted effect of over 65% in size
Target sequence (P80244 whole entry, looked up): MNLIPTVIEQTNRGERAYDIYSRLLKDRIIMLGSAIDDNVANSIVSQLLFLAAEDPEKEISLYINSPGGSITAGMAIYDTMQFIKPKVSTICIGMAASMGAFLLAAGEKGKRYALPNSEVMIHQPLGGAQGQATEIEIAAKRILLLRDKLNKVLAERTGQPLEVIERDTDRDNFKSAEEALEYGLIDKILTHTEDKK
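Buffer: 100 mM Tris/HCl pH8, 100 mM KCl, 0.05% low protease BSA, 2.5% glycerol, 0.01% Tween-20. ClpP 10 microg/mL final; 20 min RT; delta FRET normalized to ADEP and DMSO controls.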
The depositor's hits bear a star; i = inactive; ? = inconclusive; . = no result given. Unless noted, calls follow the shape of the dose curve; as a rule, active = well fitted curve in the direction sought with a large enough effect; inconclusive = small, poorly fitted or top-dose-only effect, or another doubt; inactive = no such curve, though single readings can be large; an effect the other way counts as inactive or inconclusive. Potency is read from the fitted curve at half-maximal effect.

SMILES	MmCpn inh	TDP43 rescue	Abeta yeast res	aSyn rescue	FUS suppressor	ClpP mod
O=C(CCl)Nc1ccccc1Sc1ccc(Cl)cc1	-2%	11µM*	i	.	i	0%
Oc1ccc(/C=N/N=C(c2ccccc2)c2ccccc2)c(O)c1O	2%	0%	i	24%	.	?
COc1ccc(CNC(=O)Cc2csc3nc(-c4ccc(F)cc4)cn23)cc1	.	12%	i	.	i	-2%
COc1ccc(C(=O)/C=C2/C(=O)Nc3ccccc32)cc1OC	4%	-2%	i	2%	?	-3%
COc1ccc2[nH]c(=O)c(CN(C(=O)C3CCCO3)c3ccc(C)cc3)cc2c1 (stereo not drawn)	-2%	20%	i	8%	i	28µM*
O=C(c1ccccc1)N1CCCC(c2nc3c(nnn3Cc3ccc(F)cc3F)c(=O)[nH]2)C1 (stereo not drawn)	.	22%	i	.	i	-2%
COC(=O)C1=C(C)NC(C)=C(C(=O)OC)C1C(=O)OCC(=O)c1ccc(F)cc1	1%	3%	i	0%	i	32µM*
COc1cccc(C(=O)N/N=C/C(Br)=C/c2ccccc2)c1	0%	20µM*	i	12%	i	1%
Nc1cc(C(=O)c2ccccc2)ccc1[N+](=O)[O-]	-2%	8.9µM*	i	0%	i	.
CC(=O)N(C)c1ccc(/C=C2\C=Cc3ccccc32)cc1	.	.	.	4%	.	0%
OC(CN1CCNCC1)Cn1ccc2ccccc21 (stereo not drawn)	-2%	.	.	.	.	.
Cc1ccc(OCC(=O)NCCCNC(=O)c2cnccn2)cc1C	-1%	-14%	i	0%	i	.
COCCn1c(=S)[nH]c2cc(C(=O)NCc3ccccc3)ccc2c1=O	.	-1%	i	-4%	i	-1%
Cc1cc2c(cc1S(=O)(=O)NCc1ccc(F)cc1)n(C)c(=O)c(=O)n2C	.	-3%	i	.	i	-13%
COc1ccc(NC(=O)c2cc(-c3ccc(F)cc3OC(C)C)n[nH]2)c(OC)c1	.	25µM*	i	-19%	i	-9%
COc1cccc(Oc2coc3c(CN4CCOCC4)c(O)ccc3c2=O)c1	-6%	-5%	i	2%	i	20µM*
Cc1cccc(Cn2c(CNS(=O)(=O)c3ccc4c(c3)CCCC4)nc3cccnc32)c1	.	3%	i	.	i	-1%
COc1cccc(-c2nc(NCC3CCCO3)c3ccccc3n2)c1O (stereo not drawn)	-2%	?	i	3%	i	0%
COC(=O)c1cc2c(ccn2-c2ccc(F)cc2)n1C(C)C	-1%	0%	i	1%	i	?
O=C(CSc1nnc(-c2ccc(O)cc2)o1)c1ccc(Br)cc1	.	16%	i	.	i	-3%
Cc1oc2cc(O)ccc2c(=O)c1Oc1ccccc1	0%	-11%	i	-12%	i	11µM*
CC(=O)Nc1ccc2nc(-c3ccncc3)[nH]c2c1	-4%	11%	i	-7%	i	25µM*
Nc1[nH]c(=S)[nH]c(=O)c1N=O	.	.	.	-14%	.	-1%
Cc1[nH]c2ccc(C(=O)N3CCN(c4ccccc4Cl)CC3)cc2c1C	0%	20µM*	i	18µM*	i	-3%
CCc1ccc(NC(=O)CSc2nc(=O)n3cc(C)ccc3n2)cc1	1%	22%	i	-2%	i	25µM*
SMILES	MmCpn inh	TDP43 rescue	Abeta yeast res	aSyn rescue	FUS suppressor	ClpP mod
O=C(NC(=S)Nc1ccccc1Br)C1CCCCC1	1%	16µM*	i	-23%	.	-3%
NC(=O)NOCc1ncc(C(F)(F)F)cc1Cl	1%	3%	i	1%	i	28µM*
C=C(C)CSc1nc2sc3c(c2c(=O)n1CCCC)CCCC3	.	11%	i	.	i	-1%
COCn1c(-c2ccc(OC)c(OC)c2)nc2ccccc21	-1%	?	i	.	i	28µM*
CCc1ccc(NC(=O)CCn2c(=O)c3cccn3c3ccccc32)cc1	-5%	13µM*	i	-5%	?	-14%
N#Cc1nc(-c2cccc(Cl)c2)oc1NCc1cccnc1	0%	9%	i	5%	i	2.2µM*
Cc1onc(C(=O)N2CCN(c3ccccc3)CC2)c1[N+](=O)[O-]	-5%	?	i	-3%	i	0%
Cc1ccc(-c2c(C(=O)N3CCN(c4ccc(F)cc4)CC3)oc(=O)c3ccccc23)cc1	.	14%	i	.	i	1%
COc1cccc(-n2cc(-c3ccc(F)cc3)[nH]c2=S)c1	-2%	11µM*	?	1%	i	-6%
CCOC(=O)CCCSc1nc(-c2ccc3c(c2)OCO3)cc(C(F)(F)F)c1C#N	-8%	14%	i	-4%	.	16µM*
CC(C)(C)NC(=S)Nc1ccc(Br)cc1	1%	16µM*	i	-18%	i	0%
CCOC(=O)c1c(NC(=S)Nc2ccccc2)sc2c1CC(C)(C)SC2	50µM*	5%	i	2%	i	.
Cn1nc(C(=O)NCc2cccc(Cl)c2)c2c1-c1ccccc1SC2	.	20µM*	i	.	i	-3%
Cc1ccc(NC(=O)c2cc([N+](=O)[O-])ccc2NCc2cccnc2)cc1Cl	-5%	-4%	i	-11%	i	-5%
Cc1nc2nc[nH]n2c(=O)c1NS(=O)(=O)c1ccc(Br)cc1	.	27%	i	.	i	-3%
CCOCCCn1c(=N)c(C(=O)NCc2cccnc2)cc2c(=O)n3ccccc3nc21	.	7%	i	.	i	4%
CC(=O)c1cc(-c2ccccc2S(=O)(=O)NC(C)(C)C)c(=O)n2c1CCC2	.	.	.	.	i	.
O=C(NCc1cccnc1)C(=O)NCC(c1ccco1)N1CCN(c2ccccc2F)CC1 (stereo not drawn)	-4%	-11%	i	-4%	i	18µM*
Cc1ccc2nc(-c3ccc(NC(=O)COC(=O)c4ccc(Br)o4)cc3)sc2c1	-3%	-13%	i	8%	i	8.9µM*
CC(=O)N(C)c1ccc(NC(=S)NC(=O)/C=C/c2ccco2)cc1	-12%	21%	i	3%	35µM*	1%
Cc1c([N+](=O)[O-])cnc2ccccc12	.	.	.	.	.	-15%
CC1=C(C(=O)OC(C)C)C(c2coc3ccccc3c2=O)C2=C(CCCC2=O)N1 (stereo not drawn)	0%	-12%	i	3%	i	3.5µM*

Compound activity deposited in PubChem by National Center for Advancing Translational Sciences (NCATS).
